This is part of a sample that, as a whole, favours compounds with a hit. Of some 79,000 tested, about 15% had one in any assay. Active and inactive are the calls of the source. No stated cut-off is given here; in the data, active means growth inhibition above about 70%; inactive means the rest.
What was measured:
[1] = NCI Yeast Anticancer Drug Screen. Data for the mec2-1 strain (AID 157); settings: S. cerevisiae mec2-1 strain, active compounds read high
Method in brief: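 Test agents were screened against the mec2-1 yeast strain, with defined DNA repair or cell cycle alteration. Growth was scored as inhibition against vehicle-only controls.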

[2] = NCI Yeast Anticancer Drug Screen. Data for the rad14 strain (AID 159);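 further: 0% = growth of vehicle-treated control cultures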; settings: S. cerevisiae rad14 strain growth inhibition, active compounds read high
Method in brief: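 Vehicle-treated cultures served as the baseline for growth inhibition of a DNA repair-mutant yeast strain exposed to each compound.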

[3] = NCI Yeast Anticancer Drug Screen. Data for the sgs1 mgt1 strain (AID 161);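 further: 0% = growth of cultures given vehicle only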; settings: S. cerevisiae sgs1 mgt1 strain, active compounds read high
Method in brief: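 Mutant yeast exposed to compound; growth scored against vehicle-only wells.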

[4] = NCI Yeast Anticancer Drug Screen. Data for the CLN2oe strain (AID 163);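 further: 0% = growth of vehicle-only control cultures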; settings: S. cerevisiae CLN2oe strain, active compounds read high
Method in brief: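 Here, growth inhibition in a cell-cycle-altered yeast strain after compound exposure was quantified against vehicle control growth.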

[5] = NCI Yeast Anticancer Drug Screen. Data for the cln2 rad14 strain (AID 165);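 further: 0% = growth equal to vehicle treated cultures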; settings: S. cerevisiae cln2 rad14 strain, active compounds read high
Method in brief: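 Growth of compound-exposed yeast (cln2 rad14 genotype) measured and expressed as inhibition relative to vehicle.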

[6] = NCI Yeast Anticancer Drug Screen. Data for the bub3 strain (AID 167); settings: S. cerevisiae bub3 mutant strain, active compounds read high
Method in brief: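 Inhibition values come from growth of compound-treated mutant yeast normalised to vehicle-treated controls.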

[7] = NCI Yeast Anticancer Drug Screen. Data for the wt2 strain (AID 169);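 further: 0% = growth of vehicle-treated yeast cultures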; settings: S. cerevisiae wt2 strain growth inhibition, active compounds read high
Method in brief: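 Genetically defined yeast strains from a DNA-repair/cell-cycle panel were used. Compound-exposed yeast growth was measured, and the inhibition was calculated relative to vehicle treatment.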

[8] = NCI Yeast Anticancer Drug Screen. Data for the mlh1 strain (AID 171);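 further: 0% = growth of vehicle-treated control cultures of the same strain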; settings: S. cerevisiae mlh1 strain growth inhibition, active compounds read high
Method in brief: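 Here the genetically defined yeast mutant is grown with each compound, and the extent to which its growth falls below that of vehicle-exposed cells is reported.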

[9] = NCI Yeast Anticancer Drug Screen. Data for the sgs1 strain (AID 173);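 further: 0% = growth of vehicle-only control cultures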; settings: S. cerevisiae sgs1 mutant, active compounds read high
Method in brief: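 Relative growth inhibition, referenced to vehicle, was determined in a yeast strain with a defined alteration affecting DNA damage repair or cell cycle control after compound exposure.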

[10] = NCI Yeast Anticancer Drug Screen. Data for the mlh1 rad18 strain (AID 175); settings: S. cerevisiae mlh1 rad18 strain growth inhibition, active compounds read high
Method in brief: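 In this whole-cell yeast screen, a strain with altered DNA damage repair is challenged with compound, and its growth is measured against matched vehicle-treated controls.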

[11] = NCI Yeast Anticancer Drug Screen. Data for the rad18 strain (AID 177); settings: S. cerevisiae rad18 mutant growth inhibition, active compounds read high
Method in brief: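 Screen uses a yeast strain with a defined lesion in DNA damage repair; compound effect is read as loss of growth compared to untreated vehicle cultures.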

[12] = NCI Yeast Anticancer Drug Screen. Data for the rad50EPP+ strain (AID 151);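 further: 0% = growth of vehicle-treated control cultures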; settings: S. cerevisiae rad50 mutant strain, active compounds read high
Method in brief: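 One strain with a rad50 alteration (rad50EPP+) was compound-treated, its growth then compared to that of vehicle controls.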

[13] = NCI Yeast Anticancer Drug Screen. Data for the mgt1 strain (AID 153); settings: S. cerevisiae mgt1 mutant growth inhibition, active compounds read high
Method in brief: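 After exposure of the mgt1 yeast mutant to compound, growth was measured and reported as inhibition compared with vehicle controls.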

[14] = NCI Yeast Anticancer Drug Screen. Data for the rad50 strain (AID 155);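 further: 0% = growth of vehicle-only cultures of the same strain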; settings: S. cerevisiae rad50 strain growth inhibition, active compounds read high
Method in brief: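 A DNA repair-deficient yeast mutant serves as the test organism; compound-induced growth inhibition is calculated against vehicle-treated cells.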

[15] = NCI Yeast Anticancer Drug Screen. Data for the rad52 strain (AID 147);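 further: 0% = growth of vehicle-treated control cultures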; settings: S. cerevisiae rad52 mutant growth inhibition, active compounds read high
Method in brief: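 Measured: yeast growth inhibition. System: strain with a defined DNA damage repair alteration. Reference: vehicle-treated control cultures.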

[16] = at 5.0 µM (retest, dose inferred, filed as 0.5)
[17] = at 50.0 µM (retest, dose inferred, filed as 5.0)

Measured: growth inhibition

CC1=C(C)C(=O)C2=C(OCCO2)C1=O
active: [2]; at 100.0 µM 71% | [9]; at 100.0 µM 88%
inactive: [1]; at 100.0 µM 20% | [2]; at 1.2 µM -1% | [2]; at 3.7 µM -1% | [2]; at 11.0 µM 4% | [2]; at 33.0 µM 17% | [3]; [16] -10% | [3]; [17] 21% | [3]; at 50.0 µM 29.8% | [4]; at 1.2 µM 0% | [4]; at 3.7 µM -4% | [4]; at 11.0 µM 3% | [4]; at 33.0 µM 15% | [4]; at 100.0 µM 27% | [5]; [16] 3% | [5]; [17] 29% | [5]; at 50.0 µM 3.35% | [6]; at 1.2 µM 0% | [6]; at 3.7 µM 2% | [6]; [16] -22% | [6]; at 11.0 µM 9% | [6]; at 33.0 µM 18% | [6]; [17] 35% | [6]; at 50.0 µM 59.4% | [6]; at 100.0 µM 48% | [7]; at 1.2 µM -9% | [7]; at 3.7 µM -12% | [7]; at 11.0 µM -2% | [7]; at 33.0 µM -13% | [7]; at 100.0 µM -5% | [8]; at 1.2 µM -4% | [8]; at 3.7 µM -3% | [8]; at 11.0 µM 3% | [8]; at 33.0 µM 14% | [8]; at 100.0 µM 54% | [9]; at 1.2 µM -22% | [9]; at 3.7 µM 23% | [9]; at 11.0 µM -14% | [9]; at 33.0 µM 26% | [10]; [16] 4% | [10]; [17] 50% | [10]; at 50.0 µM 26% | [11]; at 1.2 µM -5% | [11]; at 3.7 µM -5% | [11]; at 11.0 µM -4% | [11]; at 33.0 µM 6% | [11]; at 100.0 µM 54%

O=[N+]([O-])c1cccc2nc3ccccc3c(NCCCN3CCCCC3)c12
inactive: [13]; at 1.2 µM 12% | [13]; at 3.7 µM 45% | [4]; at 1.2 µM -3% | [4]; at 3.7 µM 45% | [6]; at 1.2 µM -14% | [6]; at 3.7 µM 21% | [6]; [16] 22% | [7]; at 1.2 µM 1% | [7]; at 3.7 µM 39% | [8]; at 1.2 µM 10% | [8]; at 3.7 µM 50%
active: [12]; at 1.2 µM 83% | [12]; at 3.7 µM 96% | [12]; at 11.0 µM 98% | [12]; at 33.0 µM 98% | [12]; at 100.0 µM 99% | [13]; at 11.0 µM 94% | [13]; at 33.0 µM 98% | [13]; at 100.0 µM 99% | [14]; at 1.2 µM 71% | [14]; at 3.7 µM 89% | [14]; [16] 89% | [14]; at 11.0 µM 94% | [14]; at 33.0 µM 96% | [14]; [17] 98% | [14]; at 50.0 µM 96.7% | [14]; at 100.0 µM 97% | [1]; at 1.2 µM 73% | [1]; at 3.7 µM 94% | [1]; [16] 97% | [1]; at 11.0 µM 97% | [1]; at 33.0 µM 97% | [1]; [17] 99% | [1]; at 50.0 µM 98.2% | [1]; at 100.0 µM 98% | [2]; at 1.2 µM 98% | [2]; at 3.7 µM 98% | [2]; at 11.0 µM 98% | [2]; at 33.0 µM 99% | [2]; at 100.0 µM 98% | [3]; [16] 92% | [3]; [17] 98% | [3]; at 50.0 µM 97% | [4]; at 11.0 µM 89% | [4]; at 33.0 µM 95% | [4]; at 100.0 µM 98% | [5]; [16] 99% | [5]; [17] 99% | [5]; at 50.0 µM 97.5% | [6]; at 11.0 µM 90% | [6]; at 33.0 µM 97% | [6]; [17] 98% | [6]; at 50.0 µM 96.8% | [6]; at 100.0 µM 98% | [7]; at 11.0 µM 89% | [7]; at 33.0 µM 97% | [7]; at 100.0 µM 98% | [8]; at 11.0 µM 92% | [8]; at 33.0 µM 97% | [8]; at 100.0 µM 99% | [9]; at 1.2 µM 87% | [9]; at 3.7 µM 93% | [9]; at 11.0 µM 95% | [9]; at 33.0 µM 98% | [9]; at 100.0 µM 98% | [10]; [16] 97% | [10]; [17] 99% | [10]; at 50.0 µM 98% | [11]; at 1.2 µM 96% | [11]; at 3.7 µM 95% | [11]; at 11.0 µM 97% | [11]; at 33.0 µM 98% | [11]; at 100.0 µM 99%

c1ccc2c(c1)ccn2CCc1c[nH]c2ccccc12
inactive: [15]; at 1.2 µM -35% | [15]; at 3.7 µM -37% | [15]; at 11.0 µM -20% | [15]; at 33.0 µM 31% | [13]; at 1.2 µM -26% | [13]; at 3.7 µM -26% | [13]; at 11.0 µM -4% | [13]; at 33.0 µM 33% | [14]; at 1.2 µM -20% | [14]; at 3.7 µM -20% | [14]; [16] -13% | [14]; at 11.0 µM -5% | [14]; at 33.0 µM 34% | [14]; [17] 48% | [1]; at 1.2 µM -24% | [1]; at 3.7 µM -23% | [1]; [16] -5% | [1]; at 11.0 µM -27% | [1]; at 33.0 µM 0% | [1]; [17] 1% | [2]; at 1.2 µM -16% | [2]; at 3.7 µM -29% | [2]; at 11.0 µM -28% | [2]; at 33.0 µM 6% | [3]; [16] -10% | [3]; [17] 25% | [3]; at 50.0 µM 57.9% | [4]; at 1.2 µM 7% | [4]; at 3.7 µM 21% | [4]; at 11.0 µM 12% | [4]; at 33.0 µM 48% | [5]; [16] -1% | [5]; [17] 52% | [6]; at 1.2 µM 15% | [6]; at 3.7 µM 18% | [6]; [16] -19% | [6]; at 11.0 µM 39% | [7]; at 1.2 µM -29% | [7]; at 3.7 µM -28% | [7]; at 11.0 µM -20% | [7]; at 33.0 µM 20% | [8]; at 1.2 µM -18% | [8]; at 3.7 µM -14% | [8]; at 11.0 µM -6% | [8]; at 33.0 µM 15% | [9]; at 1.2 µM -38% | [9]; at 3.7 µM -38% | [9]; at 11.0 µM -20% | [9]; at 33.0 µM 20% | [10]; [16] 3% | [10]; [17] 51% | [11]; at 1.2 µM -42% | [11]; at 3.7 µM -46% | [11]; at 11.0 µM -23% | [11]; at 33.0 µM 9%
active: [15]; at 100.0 µM 97% | [13]; at 100.0 µM 96% | [14]; at 50.0 µM 91% | [14]; at 100.0 µM 98% | [1]; at 50.0 µM 93.4% | [1]; at 100.0 µM 96% | [2]; at 100.0 µM 97% | [4]; at 100.0 µM 95% | [5]; at 50.0 µM 91.7% | [6]; at 33.0 µM 79% | [6]; [17] 70% | [6]; at 50.0 µM 89.7% | [6]; at 100.0 µM 95% | [7]; at 100.0 µM 97% | [8]; at 100.0 µM 97% | [9]; at 100.0 µM 95% | [10]; at 50.0 µM 91.4% | [11]; at 100.0 µM 98%

From PubChem BioAssay (NCI)
